The entries come from a sample that favours hits as a whole.
Pf Dd2 inh = inhibitors of Plasmodium falciparum Dd2 growth; P. falciparum Dd2 growth, SYBR Green, 72 h; hit rate 4.3% among 120,000; Potency, µM (highest dose often 28.9 µM), inactives show top-dose activity, negative = inhibition, usual class: inhibitors; AID 1347417; active = well fitted inhibition curve with a large enough effect;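 note: plate controls were DMSO vehicle for no effect and reference drug for full effect; nearly all actives have a fitted effect of over 65% in size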
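Infected erythrocytes (Dd2, 0.3% parasitemia, 2.5% hematocrit final) are added to compound in RPMI-1640/Albumax II medium, grown 72 h at 37C in low oxygen, then lysed with saponin/Triton-X containing SYBR Green and read by fluorescence.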
An asterisk follows results filed as active; i = inactive; [ ] = remark or other dose. Potency is the fitted concentration of half-maximal effect.

SMILES | Pf Dd2 inh
Cc1cc(C(=O)N2C[C@@H](Oc3cccnc3)C[C@H]2C(=O)N2CCCC2)n(C)n1 | i
CC(=O)Nc1ccc(S(=O)(=O)N2CCN3C(=O)CN(C)C(=O)C3C2)cc1 (centres undefined) | -13.1%
Cc1ccc(-n2c(SCC(=O)Nc3ccc4c(c3)OCO4)nc3c([nH]c4ccccc43)c2=O)cc1 | 10µM*
COc1cc(OC)cc(C(=O)N2CCCC(n3cc(-c4noc(C)n4)nn3)C2)c1 (centres undefined) | i
COCCOC1CCOC2(CCN(C(=O)c3cc(C)nn3C)CC2)C1 (centres undefined) | -18.2%
O=C(CCC[C@@H]1[C@H]2CCCN3CCC[C@@H](CN1C(=O)C1CCCC1)[C@@H]23)N1CCOCC1 | -8.5%
CCOC(=O)COc1ccc(/C=C(\C#N)c2nc3ccc(C)cc3[nH]2)cc1OC | i
COc1ccc(CN2CCCC3(CC(C(C)C)=NO3)C2)cc1 (centres undefined) | 1.0%
O=C1NCCCN1C1CCN(Cc2ccccc2C(F)(F)F)CC1 | i
O=C(c1ccc(Cl)cc1)N1CC2(CCN(C3COC3)C2)Cc2ccccc21 (centres undefined) | -23.3%
O=C(C1COc2ccccc2O1)N1CCN(c2cc(-c3ccc(Cl)cc3)[nH]n2)CC1 (centres undefined) | i
Cc1noc(-c2cn(C3CCN(C(=O)Cc4ccsc4)C3)nn2)n1 (centres undefined) | i
COC(=O)c1cn([C@H]2CO[C@H]3[C@@H]2OC[C@H]3OC(=O)Nc2ccccc2)nn1 | 6.7%[44.1 µM]
Oc1ccc(-c2nc(C3CC3)nc3c2CCN(Cc2ccccc2)CC3)cc1 | -8.2%
COc1ccc(CN2CCC3(C2)C(=O)N(C)c2ccccc23)cc1 (centres undefined) | -4.2%[44.1 µM]
COc1ccccc1Nc1cc(C(=O)NC2CCCC2)c2ccccc2n1 | 16.7%
CCN1C(=O)CCN(C(=O)Cc2cccc(OC)c2)CC12CCOCC2 | 20.2%
CCc1ccccc1N(C)C(=O)C1CCCN(c2ncnc3c2nc2n3CCCCC2)C1 (centres undefined) | 7.94µM*
COc1ccc(CC(=O)N2[C@@H]3CC[C@H]2CC(NC(=O)c2cnc(C)cn2)C3)cc1Cl (some centres undefined) | -8.1%
CN1CCCN(C(=O)COc2ccc(Cl)cc2)c2ccccc21 | -23.7%
CCOc1ccccc1NC(=O)C1=C(C)Nc2ncnn2C1c1cccs1 (centres undefined) | 1.1%
Cc1nc(N2CCC(NC(=O)c3cccs3)CC2)cc(C(F)(F)F)n1 | 5.01µM*
Cc1nc(-c2ccccc2)sc1-c1ccc(SCC(=O)Nc2cccc(C(F)(F)F)c2)nn1 | -7.8%
COc1ccccc1CN1CCCC(CN(CCN(C)C)C(=O)c2cc(C(C)C)no2)C1 (centres undefined) | i
CCCNC(=O)N1Cc2ccccc2OC2(CCN(C)CC2)C1 | i
SMILES | Pf Dd2 inh
O=C(Cc1ccccc1Cl)N1CCC[C@H]1c1nc(-c2ccccc2)no1 | -17.5%
CC(C)n1c(CCNC(=O)CC[C@H]2NC(=O)c3ccccc3NC2=O)nc2ccccc21 | -19.1%
c1ccc(-c2noc(CCNC3CCC4(CCNCC4)CC3)n2)nc1 | -2.2%
CCN1C(=O)c2ccccc2S(=O)c2ccc(C(=O)NCc3ccccc3OC)cc21 (centres undefined) | -20.1%
Cc1ccc(C(=O)N2C[C@@H](N)C[C@H]2C(=O)NC(C)C)cc1N1CCNC1=O | 0.7%
Cc1cccc(CN2C(=O)c3ccccc3S(=O)(=O)c3ccc(C(=O)NC4CCCCC4)cc32)c1 | -3.6%
Cc1ccc(C)c(C(=O)N2CCC(c3nc4c(nnn4Cc4ccccc4)c(=O)[nH]3)CC2)c1 | 11.2µM*
COc1ccccc1-c1[nH]nc2ncc(C(=O)N3CCC(c4ccccc4)CC3)nc12 | 14.1µM*
CCCCNC(=O)CC(c1cccc(OC)c1)c1c[nH]c2ccccc12 (centres undefined) | i
CCOC(=O)c1ccccc1NC(=O)c1cnn(-c2ccc(OC)cc2)c1C1CCN(C(=O)OC(C)(C)C)CC1 | 59.3%
CCOc1ccc(CC(=O)NC2CCCN(c3cc(-c4ccc(F)cc4)[nH]n3)C2)cc1OCC (centres undefined) | i
O=C(O)C[C@@H]1CCN(C(=O)Nc2ccccc2)C[C@@H]1CCN1CCCCC1 | 5.3%[44.1 µM]
O=C(c1ccccc1)N1CCC2(CC1)N=C(c1cccc(Br)c1)NO2 | i
COc1cccc(CN2CC[C@@]3(O)CCNC[C@H]3C2)c1OCCCn1ccnc1 | 3.98µM*
Cc1ccccc1Cn1c(SCc2ccc(C(=O)NC3CCCC3)cc2)nc2ccncc21 | -10.4%
CCN1C(=O)C(CC(=O)NCc2ccccn2)Sc2ncccc21 (centres undefined) | 2.0%
O=C1CC2CCCC(C1)N2[S+](=O)([O-])c1ccccc1 | 3.1%[44.1 µM]
Cc1noc(C)c1-c1cc2c(cc(C)n2C)c(-c2ccccc2)n1 | i
O=C(c1ccccc1OCC1CCCN(C2CCSCC2)C1)N1CCCCC1 (centres undefined) | i
CC1(C)[C@H](Cc2cc(COc3ccccc3)on2)C[C@@H]1NC(=O)C1CCC1 | 11.2µM*
Cc1onc(C(=O)N2C[C@@H](Oc3ccccc3)C[C@H]2C(=O)NC2CC2)c1Cn1cccn1 | -18.5%
CCC1Oc2ccc(NC(=O)c3cccc(F)c3)cc2CN(Cc2ccccc2F)C1=O (centres undefined) | -5.6%
O=C(Cc1ccccc1F)NCCc1noc(C2CC2)n1 | i
CCN1C(=O)C2(CCN(S(=O)(=O)c3ccc(Cl)cc3C)CC2)c2ccccc21 | 1µM*
Cn1c(CN2CCN(c3cnccn3)CC2)nnc1C1CC(N)C1 (centres undefined) | -3.8%
SMILES | Pf Dd2 inh
CCn1cc(-c2ccncc2)cc1C(=O)N1CCOCC1 | -3.6%
COCCOCC(=O)N1CCC2(CC1)CC(N1CCCCC1)CCO2 (centres undefined) | 52.8%
Cc1nc(-c2ccccc2)n(CC(=O)Nc2ccc(F)c(Cl)c2)c(=O)c1CCO | 8.91µM*
O=C(c1ccccc1)N1CCn2ncc(C(=O)N3CCOCC3)c2C1 | -10.6%
COc1cccc(CNC(=O)C2=C(C)C(=O)OC23CCCCCC3)c1 | -20.0%
CN(CCC(C)(C)O)C(=O)c1cc2c(C(F)(F)F)nn(C)c2s1 | -19.1%
CC1=C[C@@H](CN2C(=O)c3ccccc3C2=O)[C@H](C(C)C)C[C@H]1Cc1nc2ccccc2[nH]1 | -32.2%[44.1 µM]
CNC(=O)CCn1ncc2cc(OCc3ccccc3-c3ccccc3COC)ccc21 | 3.98µM*
O=C(Nc1ccccc1)N1CCCC(c2nc(CCOCC3CCCC3)no2)C1 (centres undefined) | i
COc1ccc(-c2nc(C3CC3)nc3c2CCN(Cc2ccsc2)CC3)cc1 | 10µM*
COc1ccc(C(=O)NCC2Cn3cccc3C(=O)N2Cc2ccccc2)cn1 (centres undefined) | -24.6%
Cc1cnc(C(=O)N[C@@H]2CCC[C@@H]2C(=O)NCc2cc(F)ccc2F)cn1 | -0.7%
CCCN1C(=O)c2[nH]nc(-c3ccc(F)cc3)c2C1c1ccccn1 (centres undefined) | -15.0%
COc1ncccc1-c1cc(C(=O)NCc2c(C)cc(C)[nH]c2=O)c2c(c1)N(C(C)C)CCO2 | -2.0%
Cc1cc(S(=O)(=O)N(C)CC2CCOCC2)ccc1F | 17.9%
Cc1nn(C)c(C)c1CNC(=O)C1CCc2sc(C(=O)N3CCOCC3)cc2C1 (centres undefined) | 17.6%
CCOc1ccc(C(=O)N2CCC(Cc3nc(-c4ccc(OC)cc4)no3)CC2)cc1OCC | 8.91µM*
